Data published in the supplement of paper PMC11172423.

system: Madurella mycetomatis MM55; experiment: growth relative to untreated control; higher = less inhibition, active = 20 or less; details: 25 µM
Description: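 Hyphal fragments of M. mycetomatis MM55 or F. senegalensis CBS197.79 in RPMI 1640/MOPS were exposed to each MMV COVID Box or Global Health Priority Box compound at 100 or 25 µM for 7 days at 37 °C. Viability was read with MTS (490 nm, M. mycetomatis) or resazurin (600 nm, F. senegalensis), background-corrected with a medium-only control and expressed as % growth relative to the untreated growth control. Inhibition of more than 80% was taken as growth inhibition.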

Compound	growth
CC(=O)N1CCN(c2ccc(OC[C@H]3CO[C@](Cn4ccnc4)(c4ccc(Cl)cc4Cl)O3)cc2)CC1	3.29% (active)
CN1CCN(c2ccc(C(=O)NCc3cnc(C#N)nc3NCC(C)(C)C)cc2)CC1	72.9% (inactive)
O=c1[nH]c2ccccc2n1CCCN1CCN(C(c2ccccc2)c2ccccc2)CC1	91.1% (inactive)
COc1cc2nccc(Oc3ccc(NC(=O)C4(C(=O)Nc5ccc(F)cc5)CC4)cc3)c2cc1OC	99.9% (inactive)
CN1CCC(N2CCC(NC(=O)c3cc4c(F)cccc4s3)CC2)CC1	131% (inactive)
COC(=O)N[C@H](C(=O)N1CCC[C@H]1c1ncc(-c2ccc(-c3ccc(-c4cnc([C@@H]5CCCN5C(=O)[C@@H](NC(=O)OC)C(C)C)[nH]4)cc3)cc2)[nH]1)C(C)C	82.5% (inactive)
CCCCCOc1ccc(-c2ccc(-c3ccc(C(=O)N[C@H]4C[C@@H](O)[C@@H](O)NC(=O)[C@@H]5[C@@H](O)[C@@H](C)CN5C(=O)[C@H]([C@@H](C)O)NC(=O)[C@H]([C@H](O)[C@@H](O)c5ccc(O)cc5)NC(=O)[C@@H]5C[C@@H](O)CN5C(=O)[C@H]([C@@H](C)O)NC4=O)cc3)cc2)cc1	92.9% (inactive)
O=C(c1ccc(Nc2nccc(-c3ccc(C(F)(F)F)c(Cl)c3)n2)cc1)N1CC(O)C1	103% (inactive)
S=C(NCc1ccc2c(c1)OCO2)N1CCN(c2ncnc3c2oc2ccccc23)CC1	73.4% (inactive)
O=C(Nc1cccc(Cl)c1)c1ccnc(N2CCC(N3CCCC3)CC2)c1	73.7% (inactive)
COc1cccc2c1C(=O)c1c(O)c3c(c(O)c1C2=O)C[C@@](O)(C(=O)CO)C[C@@H]3O[C@H]1C[C@H](N)[C@H](O)[C@H](C)O1	116% (inactive)
C[C@H](NC(=O)c1cc2ccc(F)cc2[nH]1)c1ccccc1	83.1% (inactive)
CCCCC(=O)N(Cc1ccc(-c2ccccc2-c2nn[nH]n2)cc1)[C@H](C(=O)O)C(C)C	82.1% (inactive)
O=C(c1ccc(Nc2nccc(-c3cc(Cl)cc(C(F)(F)F)c3)n2)cc1)N1CC2(COC2)C1	62.9% (inactive)
CC(=O)Nc1ccc(NC(=O)c2cc(-c3ccc(C)cc3O)n[nH]2)cc1	85.3% (inactive)
O=C(NC(CCO)C1CCCCC1)c1cc2ccc(C(F)(F)F)cc2[nH]1 (stereo not given)	101% (inactive)
C=CC[C@@H]1/C=C(\C)C[C@H](C)C[C@H](OC)[C@H]2O[C@@](O)(C(=O)C(=O)N3CCCC[C@H]3C(=O)O[C@H](/C(C)=C/[C@@H]3CC[C@@H](O)[C@@H](OC)C3)[C@H](C)[C@@H](O)CC1=O)[C@H](C)C[C@@H]2OC	84.5% (inactive)
O=C(OI(OC(=O)C(F)(F)F)c1ccccc1)C(F)(F)F	89.9% (inactive)
C[C@@H]1CS/C(=N\NC(=O)C(=O)[C@@H](NC(=O)C2CCCCCC2)C2CCOCC2)N1C	88.8% (inactive)
CCC(CC)COC(=O)[C@H](C)NP(=O)(OC[C@H]1O[C@@](C#N)(c2ccc3c(N)ncnn23)[C@H](O)[C@@H]1O)Oc1ccccc1 (stereo not given in full)	95.1% (inactive)

same assay, conditions: 100 µM

Compound	growth
CC(=O)N1CCN(c2ccc(OC[C@H]3CO[C@](Cn4ccnc4)(c4ccc(Cl)cc4Cl)O3)cc2)CC1	3.16% (active)
CN1CCN(c2ccc(C(=O)NCc3cnc(C#N)nc3NCC(C)(C)C)cc2)CC1	3.97% (active)
O=c1[nH]c2ccccc2n1CCCN1CCN(C(c2ccccc2)c2ccccc2)CC1	5.01% (active)
COc1cc2nccc(Oc3ccc(NC(=O)C4(C(=O)Nc5ccc(F)cc5)CC4)cc3)c2cc1OC	79.9% (inactive)
CN1CCC(N2CCC(NC(=O)c3cc4c(F)cccc4s3)CC2)CC1	46.6% (inactive)
COC(=O)N[C@H](C(=O)N1CCC[C@H]1c1ncc(-c2ccc(-c3ccc(-c4cnc([C@@H]5CCCN5C(=O)[C@@H](NC(=O)OC)C(C)C)[nH]4)cc3)cc2)[nH]1)C(C)C	85.6% (inactive)
CCCCCOc1ccc(-c2ccc(-c3ccc(C(=O)N[C@H]4C[C@@H](O)[C@@H](O)NC(=O)[C@@H]5[C@@H](O)[C@@H](C)CN5C(=O)[C@H]([C@@H](C)O)NC(=O)[C@H]([C@H](O)[C@@H](O)c5ccc(O)cc5)NC(=O)[C@@H]5C[C@@H](O)CN5C(=O)[C@H]([C@@H](C)O)NC4=O)cc3)cc2)cc1	54.2% (inactive)
O=C(c1ccc(Nc2nccc(-c3ccc(C(F)(F)F)c(Cl)c3)n2)cc1)N1CC(O)C1	131% (inactive)
S=C(NCc1ccc2c(c1)OCO2)N1CCN(c2ncnc3c2oc2ccccc23)CC1	77.9% (inactive)
O=C(Nc1cccc(Cl)c1)c1ccnc(N2CCC(N3CCCC3)CC2)c1	5.81% (active)
COc1cccc2c1C(=O)c1c(O)c3c(c(O)c1C2=O)C[C@@](O)(C(=O)CO)C[C@@H]3O[C@H]1C[C@H](N)[C@H](O)[C@H](C)O1	72.5% (inactive)
C[C@H](NC(=O)c1cc2ccc(F)cc2[nH]1)c1ccccc1	82.5% (inactive)
CCCCC(=O)N(Cc1ccc(-c2ccccc2-c2nn[nH]n2)cc1)[C@H](C(=O)O)C(C)C	83.4% (inactive)
O=C(c1ccc(Nc2nccc(-c3cc(Cl)cc(C(F)(F)F)c3)n2)cc1)N1CC2(COC2)C1	50.6% (inactive)
CC(=O)Nc1ccc(NC(=O)c2cc(-c3ccc(C)cc3O)n[nH]2)cc1	82.5% (inactive)
O=C(NC(CCO)C1CCCCC1)c1cc2ccc(C(F)(F)F)cc2[nH]1 (stereo not given)	85.3% (inactive)
C=CC[C@@H]1/C=C(\C)C[C@H](C)C[C@H](OC)[C@H]2O[C@@](O)(C(=O)C(=O)N3CCCC[C@H]3C(=O)O[C@H](/C(C)=C/[C@@H]3CC[C@@H](O)[C@@H](OC)C3)[C@H](C)[C@@H](O)CC1=O)[C@H](C)C[C@@H]2OC	48.1% (inactive)
O=C(OI(OC(=O)C(F)(F)F)c1ccccc1)C(F)(F)F	182% (inactive)
C[C@@H]1CS/C(=N\NC(=O)C(=O)[C@@H](NC(=O)C2CCCCCC2)C2CCOCC2)N1C	93.2% (inactive)
CCC(CC)COC(=O)[C@H](C)NP(=O)(OC[C@H]1O[C@@](C#N)(c2ccc3c(N)ncnn23)[C@H](O)[C@@H]1O)Oc1ccccc1 (stereo not given in full)	85.7% (inactive)
